This passage reports activation and Potency results from PubChem BioAssay (NCATS).

Records with an inconclusive call do not appear. Calls of active or inactive are those of the source. Calls follow the shape of the dose curve; as a rule, active = well fitted activation curve with a large enough effect; inconclusive = small, poorly fitted or top-dose-only effect; inactive = no such curve, though single readings can be large or run the other way.
Potency is read from the fitted curve at half-maximal effect.

Cellular tumor antigen p53 (Homo sapiens), sequence (P04637 whole entry, looked up): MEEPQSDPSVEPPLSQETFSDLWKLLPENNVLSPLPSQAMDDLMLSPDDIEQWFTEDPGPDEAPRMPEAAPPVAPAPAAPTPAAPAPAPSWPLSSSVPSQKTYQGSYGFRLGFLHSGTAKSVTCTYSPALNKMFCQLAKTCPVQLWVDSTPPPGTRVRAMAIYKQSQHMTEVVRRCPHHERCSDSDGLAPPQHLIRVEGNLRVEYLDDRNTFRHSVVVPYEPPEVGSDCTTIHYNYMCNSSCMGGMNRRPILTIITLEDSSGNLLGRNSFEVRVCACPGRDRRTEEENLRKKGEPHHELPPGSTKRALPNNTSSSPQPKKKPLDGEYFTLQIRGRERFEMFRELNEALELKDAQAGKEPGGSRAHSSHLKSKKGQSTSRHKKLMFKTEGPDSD

The test addresses Cellular tumor antigen p53 (Homo sapiens) (UniProt P04637). The test is described as follows: Primary qHTS for small molecule compounds that upregulate eGFP-tagged delta133p53alpha (in N-terminal) cells. (AID 2060322). Also: nearly all actives have a fitted effect of over 75% in size.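 As to activation: cells pre-induced with doxycycline then dosed without doxycycline; series mostly up to about 56 µM; 0% = DMSO vehicle and 100% = reference activator.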 Conditions: NCI-H358 eGFP-delta133p53alpha fluorescence, 24 h; activation: stronger effect = higher value. The method in brief:
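NCI-H358 cells pre-induced 24 h with 10 ng/ml doxycycline for eGFP-delta133p53alpha, plated dox-free and exposed 24 h at 37C to titrated compounds. Fixed, Hoechst-stained; gated GFP peak intensity by laser scanning cytometry, normalized to DMSO (0%) and 57.5 uM 5-azacytidine (100%).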
A general note: qHTS replaces the single test concentration by a dilution series.
As for `CCCCOCCOC(=O)c1cccnc1`, the activation was -10.7% (inactive). The same measure, in the same setting: next, `Cc1c(F)cc2c(=O)c(C(=O)O)cn3c2c1CCC3C` (stereo not given): 16.7% (inactive); `Cc1c(NC(C)C)c(=O)n(-c2ccccc2)n1C`: 11.7% (inactive). As to `CCn1cc(C(=O)O)c(=O)c2cnc(N3CCNCC3)nc21`, the activation is 0.837% (inactive). On to `Cc1cn([C@@H]2O[C@H](CO)[C@@H](O)[C@H]2F)c(=O)[nH]c1=O`, for which the activation is 5.67% (inactive). With `CCc1cnn2c(NCc3ccc[n+]([O-])c3)cc(N3CCCC[C@@H]3CCO)nc12`, the Potency is 0.0685 µM (active). With `CCC(CC)(CC(=O)Nc1cccc(/C=C/c2nc(C3CCC3)cs2)c1)C(=O)O`, the activation is 24.3% (inactive). Same read-out and setting: the same measure for `Cc1ncc(CSSCc2cnc(C)c(O)c2CO)c(CO)c1O`: -22% (inactive). Same read-out and setting: next, `OC(CCN1CCCCC1)(c1ccccc1)c1ccccc1`: 1.69% (inactive). In the case of `Cc1cc(C(C)(C)C)c(O)c(C(C)(C)C)c1`, the Potency is 21.9 µM (active). `CC(=O)N1CCN(c2ccc(OCc3nn(C)c(C)c3-c3cccc4c(CCCOc5cccc6ccccc56)c(C(=O)O)n(Cc5cccnc5)c34)cc2)CC1`: the activation is 22.3% (inactive).

Take `NC(CS)C(=O)O` (stereo not given): the activation was -24.3% (inactive).

On to `NC(=O)NC1N=C([O][Al])NC1=O` (stereo not given), for which the activation is 8.47% (inactive). Still for that read-out and setting: next, `Cc1cc(C)nc(NS(=O)(=O)c2ccc(N)cc2)n1`: 24.3% (inactive). The same measure, in the same setting: next, `CN(C)CC/C=C1\c2ccccc2Sc2ccc(Cl)cc21`: 0% (inactive); `C[C@@H]1CN(CCCn2c3ccccc3c3ccccc32)C[C@H](C)N1`: 16.4% (inactive); `COc1ccc(C(Cl)=C(c2ccc(OC)cc2)c2ccc(OC)cc2)cc1`: -1.67% (inactive). `CCN(CC)S(=O)(=O)c1ccc(C(=O)O)cc1`: the activation was -11.7% (inactive). Still for that read-out and setting: next, `Oc1c(I)cc(Cl)c2cccnc12`: -2.51% (inactive); `CC1(C)S[C@@H]2[C@H](NC(=O)[C@H](N)c3ccccc3)C(=O)N2[C@H]1C(=O)O`: -15.3% (inactive); `NS(=O)(=O)c1cc(C(=O)NN2C[C@H]3[C@H]4CCC(C4)[C@H]3C2)ccc1Cl`: 0% (inactive). Consider `N#CC(=C(N)Sc1ccccc1N)C(C#N)=C(N)Sc1ccccc1N`, for which the Potency was 17.2 µM (active). Consider `NS(=O)(=O)c1cc2c(cc1Cl)CN(C1CCCCC1)C2=O`, for which the activation was 20.9% (inactive). Still for that read-out and setting: next, `O=C(Nc1ccc(Oc2ccc(Cl)cc2)c(Cl)c1)c1cc(I)cc(I)c1O`: -20.9% (inactive); `CC(=Cc1ccccc1)C=C1SC(=S)N(CC(=O)O)C1=O`: -1.94% (inactive); `COC(=O)C1=C(C)NC(C)=C(C(=O)OCCc2ccc(N3CCN(C(c4ccccc4)c4ccccc4)CC3)cc2)C1c1cccc([N+](=O)[O-])c1` (stereo not given): -15.9% (inactive).

In the case of `NC(=O)CC[C@@H]1NC(=O)[C@H](Cc2ccccc2)NC(=O)[C@H](Cc2ccc(O)cc2)NC(=O)CCSSC[C@@H](C(=O)N2CCC[C@H]2C(=O)N[C@@H](CCCN=C(N)N)C(=O)NCC(N)=O)NC(=O)[C@H](CC(N)=O)NC1=O`, the activation was -3.35% (inactive). On to `NCC(=O)CCC(=O)O`, for which the activation is -14.1% (inactive). Same read-out and setting: the same measure for `Cc1ccc(Cl)c(OCC(O)CNC(C)(C)C)c1` (stereo not given): -2.51% (inactive); for `Oc1ccccc1-c1nnco1`: -23.2% (inactive); for `CC1(C)[C@H](O[C@H]2O[C@H](C(=O)O)[C@@H](O)[C@H](O)[C@H]2O[C@@H]2O[C@H](C(=O)O)[C@@H](O)[C@H](O)[C@H]2O)CC[C@@]2(C)[C@H]1CC[C@]1(C)[C@H]2C(=O)C=C2[C@H]3C[C@@](C)(C(=O)O)CC[C@]3(C)CC[C@]21C`: -5.71% (inactive). As to `CC1(C)C(=O)CCC2(C)C1C(O)C=C1COC(=O)C12O` (stereo not given), the activation was 25.2% (inactive). On the same count and under the same terms, the same measure for `O=C(O)c1ccc(S(=O)(=O)N(Cl)Cl)cc1`: 20.9% (inactive).

As to `O=C(C=Cc1ccc(O)cc1)c1ccc(O)cc1O`, the activation was -12.8% (inactive). As to `Cc1nc(-c2ccc(Cl)cc2)oc1COC(C)(C)C(=O)O`, the activation was 1.67% (inactive). Still for that read-out and setting: next, `O=C1Cc2cc(Cl)ccc2N1`: 5.08% (inactive); `Clc1ccc2c(c1)Nc1ccccc1S2`: 20.9% (inactive). On the same count and under the same terms, next, `C[C@H]1[C@H](NC(=O)/C(=N/OC(C)(C)C(=O)O)c2csc(N)n2)C(=O)N1S(=O)(=O)O` (stereo in doubt): 5.08% (inactive); `COc1ccc(S(=O)(=O)N2c3ccc(Cl)cc3[C@@](O)(c3ccccc3Cl)[C@H]2C(=O)N2CCC[C@@H]2C(N)=O)cc1OC`: -10.9% (inactive). On the same count and under the same terms, the same measure for `CNC(=O)c1c(I)c(NC(=O)CCCCC(=O)Nc2c(I)c(C(=O)O)c(I)c(C(=O)NC)c2I)c(I)c(C(=O)O)c1I`: -10% (inactive).
